High-throughput results as filed in PubChem.
The list is not random: actives were taken first. Their share in the collection is about 1.5%.
TMEM16A act: activators or potentiators of mouse TMEM16A chloride channel; Q8BHY3; HEK293 TMEM16A/YFP-H148Q/I152L, iodide quench fluorescence; active compounds read low; B-score at 10 µM; 340,000 tested, 0.3% active;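 active = fluorescence-ratio B-score plate-corrected deviation score at least 3 library SD below zero, with starting fluorescence score within 5 deviations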;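 note: channel opened by trigger with iodide after compound preincubation; score built on the fluorescence ratio of max minus min over baseline; more negative score means more quench and so TMEM16A activation or potentiation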
hiPSC survival: hiPSC single-cell survival enhancement; ATPlite luminescence; 100% = ROCK inhibitor wells, 0% = DMSO; survival enhancement, % at 20 µM; 360,000 tested, 0.044% active; in the data active = survival enhancement above about 18%;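 note: cells exposed to compounds for 16 hours before the ATP read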
ABCB6 inh MLPCN: human ABCB6 transporter inhibition; Q9NP58; K562-ABCB6 porphyrin accumulation, flow cytometry, 1 h; active compounds read low; fluorescence ratio to DMSO, % at 10 µM; 360,000 tested, 0.19% active;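 active = fluorescence ratio to DMSO below 75%, the collection mean minus 3 SD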;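 note: signal is porphyrin accumulated inside mitochondria; 100% equals median channel fluorescence of DMSO control wells; lower ratio means ABCB6 inhibition with less porphyrin fluorescence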
Target sequence (Q9NP58 whole entry, looked up): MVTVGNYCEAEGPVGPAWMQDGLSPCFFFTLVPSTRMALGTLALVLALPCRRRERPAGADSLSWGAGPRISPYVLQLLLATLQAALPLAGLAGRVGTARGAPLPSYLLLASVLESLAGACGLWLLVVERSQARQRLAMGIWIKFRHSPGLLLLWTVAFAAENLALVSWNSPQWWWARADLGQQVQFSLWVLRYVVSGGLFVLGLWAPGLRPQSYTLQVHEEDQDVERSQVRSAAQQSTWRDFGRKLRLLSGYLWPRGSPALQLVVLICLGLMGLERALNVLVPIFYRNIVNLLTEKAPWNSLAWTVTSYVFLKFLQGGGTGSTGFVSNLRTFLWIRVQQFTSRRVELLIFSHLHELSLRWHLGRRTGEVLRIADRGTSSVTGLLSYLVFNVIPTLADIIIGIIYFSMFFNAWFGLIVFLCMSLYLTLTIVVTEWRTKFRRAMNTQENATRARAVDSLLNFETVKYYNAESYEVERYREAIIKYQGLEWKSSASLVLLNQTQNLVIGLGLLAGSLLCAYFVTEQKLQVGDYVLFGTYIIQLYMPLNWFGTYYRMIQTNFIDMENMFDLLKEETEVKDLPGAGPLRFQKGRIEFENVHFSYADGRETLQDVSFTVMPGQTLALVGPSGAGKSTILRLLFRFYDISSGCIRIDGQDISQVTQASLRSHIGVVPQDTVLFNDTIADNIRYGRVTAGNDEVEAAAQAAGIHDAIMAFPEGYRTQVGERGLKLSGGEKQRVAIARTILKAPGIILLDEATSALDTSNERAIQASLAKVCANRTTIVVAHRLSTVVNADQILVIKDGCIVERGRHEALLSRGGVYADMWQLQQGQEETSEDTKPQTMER
DAGLB inhibitor: diacylglycerol lipase beta (human) inhibition | Q8NCG7 | HEK293T DAGLB membrane lysate, EnzChek fluorogenic substrate | inhibition, % at 5.17 µM | 340,000 tested, 0.059% active | AID 504411; in the data active = inhibition above about 34%;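 note: 0% = enzyme with vehicle and 100% = wells lacking enzyme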
TMEM16A inh: mouse TMEM16A channel inhibition, primary screen; 310,000 tested, 1.2% active; normalized B-score (activity score, 25-100; higher = stronger inhibition) at 10 µM; AID 588511; HEK293 TMEM16A/YFP iodide influx fluorescence, ionomycin; Q8BHY3;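 active = ratio plate-corrected score three or more library SD toward inhibition, starting fluorescence score within five deviations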;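 note: score derived from kinetic fluorescence span divided by baseline fluorescence per well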
TMEM16A reconf: reconfirmed blocker of mouse TMEM16A calcium-activated chloride channel; shares compounds with TMEM16A inh; HEK293 TMEM16A/YFP-H148Q, iodide quench fluorescence; ionomycin added to raise cell calcium; inhibition, % at 10 µM; 2,300 tested, 39% active;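 active = mean duplicate percent inhibition, scaled so buffer wells are 0 and the reference blocker 100, over three buffer SD above buffer mean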
TMEM16A Ca cntr: counter-screen for TMEM16A inhibitors: effect on calcium mobilization | shares compounds with TMEM16A inh | TMEM16A/YFP HEK293, Fluo4 calcium mobilization | calcium response (% of ionomycin), % at 10 µM | 2,300 tested, 2% active | AID 652231;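 active = duplicate-averaged calcium signal over 20% of the ionomycin maximum, relative to buffer baseline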;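 note: each well's signal is peak minus trough fluorescence divided by its pre-addition baseline; 0% = buffer wells and 100% = ionomycin wells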
YFP-HEK293 quench: acts in parental YFP-HEK293 cells lacking TMEM16A, counter-screen | shares compounds with TMEM16A inh | iodide YFP quench, ionomycin | YFP ratio F(max-min)/F0 at 10 µM | 2,300 tested, under 10 active | AID 652233;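 active = yellow fluorescent protein signal ratio exceeding the buffer control mean by over 5 SD of those controls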;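 note: ratio is mean of duplicate wells from kinetic YFP trace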
ClC-1 inh: blocks the rat ClC-1 voltage-dependent chloride channel; shares compounds with TMEM16A inh; CHO ClC-1-YFP, iodide influx fluorescence quench; iodide control reads 0, buffer control 100; ratio percent, % at 10 µM; 2,300 tested, under 10 active; AID 652236;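 active = duplicate-mean ratio percent above the mean of iodide-only control wells, which defines zero, plus 5 of their SD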;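 note: higher percent means stronger block of ClC-1 iodide influx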
* marks the source's active call; other numbers are inactive results.

O=C(CN1CCC(NC(=O)C2CCCCC2)CC1)Nc1ccccc1 was read as TMEM16A act inactive, hiPSC survival 1, ABCB6 inh MLPCN 93 and DAGLB inhibitor 0.
`Cc1cc(C(=O)CSc2nc3ccccc3o2)c(C)n1CC1CCCO1` (stereo unspecified) gave TMEM16A act inactive, hiPSC survival -2, ABCB6 inh MLPCN 96, DAGLB inhibitor -2, TMEM16A inh 100*, TMEM16A reconf inactive, TMEM16A Ca cntr inactive, YFP-HEK293 quench -1.1 and ClC-1 inh -24.
For Cc1nc(N)sc1-c1csc(Nc2ccc(Cl)cn2)n1 the results were TMEM16A act inactive, hiPSC survival -2, ABCB6 inh MLPCN 111, DAGLB inhibitor 6, TMEM16A inh 25*, TMEM16A reconf 26%*, TMEM16A Ca cntr inactive, YFP-HEK293 quench -0.95 and ClC-1 inh -2.
For C=CCCC(=O)N1CCC(n2nccc2NC(=O)c2ccccc2C)CC1 the results were TMEM16A act inactive, hiPSC survival 0, ABCB6 inh MLPCN 95, DAGLB inhibitor 3 and TMEM16A inh inactive.
For CCC(=O)N(CCC(c1ccco1)c1ccccc1OC)Cc1cccs1 (stereo unspecified) the results were TMEM16A act inactive, hiPSC survival -1, ABCB6 inh MLPCN 94, DAGLB inhibitor 0, TMEM16A inh 100*, TMEM16A reconf inactive, TMEM16A Ca cntr inactive, YFP-HEK293 quench -1.1 and ClC-1 inh -18.
Screening COc1ccc(CC2(CO)CCN(CC3=Cc4cc(Cl)ccc4OC3)CC2)cc1 returned TMEM16A act inactive, hiPSC survival 2, ABCB6 inh MLPCN 100, DAGLB inhibitor -5, TMEM16A inh 25*, TMEM16A reconf 16%*, TMEM16A Ca cntr inactive, YFP-HEK293 quench -1 and ClC-1 inh -22.
Screening Cc1nc(N)sc1-c1csc(Nc2cccc(O)c2)n1 returned TMEM16A act inactive, hiPSC survival 0, ABCB6 inh MLPCN 98, DAGLB inhibitor -3 and TMEM16A inh inactive.
For COc1cccc(CN(C)C(=O)c2cc(-c3ccc(OC)c(OC)c3)nc3ccccc23)c1 the results were TMEM16A act inactive, hiPSC survival 1, ABCB6 inh MLPCN 98, DAGLB inhibitor -6 and TMEM16A inh inactive.
Screening CCn1c(SCc2nc(-c3ccc(Cl)cc3)no2)nnc1-c1ccco1 returned TMEM16A act inactive, hiPSC survival 0, ABCB6 inh MLPCN 96, DAGLB inhibitor -5, TMEM16A inh 100*, TMEM16A reconf inactive, TMEM16A Ca cntr 28%*, YFP-HEK293 quench -0.93 and ClC-1 inh -11.
For COc1ccc2cc(CN(Cc3cccnc3)S(=O)(=O)c3ccccc3)c(=O)[nH]c2c1 the results were TMEM16A act inactive, hiPSC survival 5, ABCB6 inh MLPCN 97, DAGLB inhibitor 1, TMEM16A inh 100*, TMEM16A reconf inactive, TMEM16A Ca cntr inactive, YFP-HEK293 quench -0.86 and ClC-1 inh -6.
`Cc1ccc2c(c1)N(S(=O)(=O)c1ccc(CN3C(=O)c4cccnc4C3=O)s1)CCO2` gave TMEM16A act inactive, hiPSC survival 0, ABCB6 inh MLPCN 103, DAGLB inhibitor 2 and TMEM16A inh inactive.
For O=C1c2ccccc2C(c2nnnn2Cc2ccccc2)N1CCc1ccccc1F (stereo unspecified) the results were hiPSC survival -1 and ABCB6 inh MLPCN 91.
`COc1ccc(C(=O)Nc2cc(C)on2)c(OC)c1` gave TMEM16A act inactive, hiPSC survival 0, ABCB6 inh MLPCN 92, DAGLB inhibitor -4 and TMEM16A inh inactive.
N#Cc1nc(COc2cccc(Cl)c2)oc1NCc1ccco1 was read as TMEM16A act inactive, hiPSC survival -3, ABCB6 inh MLPCN 97, DAGLB inhibitor -2, TMEM16A inh inactive, TMEM16A reconf inactive, TMEM16A Ca cntr inactive, YFP-HEK293 quench -1.3 and ClC-1 inh -6.
`CC(=O)c1cccc(S(=O)(=O)NCCCN2CCOCC2)c1` gave TMEM16A act inactive, hiPSC survival -2, ABCB6 inh MLPCN 100 and DAGLB inhibitor 1.
For CCc1cc2cc3c(cc2nc1SCC(=O)OC(C)C)OCO3 the results were TMEM16A act inactive, hiPSC survival 0, ABCB6 inh MLPCN 100, DAGLB inhibitor -10, TMEM16A inh 100*, TMEM16A reconf inactive, TMEM16A Ca cntr inactive, YFP-HEK293 quench -1 and ClC-1 inh -16.
O=C(CN1C(=O)C2C3C=CC(C3)C2C1=O)NCc1ccc2c(c1)OCO2 (stereo unspecified) was read as TMEM16A act inactive, hiPSC survival 0, ABCB6 inh MLPCN 94, DAGLB inhibitor 1 and TMEM16A inh inactive.
For CCOc1ccccc1C1NC(=O)c2ccccc2N1 (stereo unspecified) the results were TMEM16A act inactive, hiPSC survival 0, ABCB6 inh MLPCN 96 and DAGLB inhibitor -1.
`CC1=NN(C(=O)c2ccc(Br)cc2)C(O)(C(F)(F)OC(F)(F)F)C1` (stereo unspecified) gave TMEM16A act inactive, hiPSC survival 0, ABCB6 inh MLPCN 90, DAGLB inhibitor -7, TMEM16A inh 100*, TMEM16A reconf 29%*, TMEM16A Ca cntr inactive, YFP-HEK293 quench -0.97 and ClC-1 inh -21.
Screening O=C(Nc1nc(-c2ccc(F)cc2)cs1)C1CCN(C(=O)c2ccc(F)cc2)CC1 returned TMEM16A act inactive, hiPSC survival 0, ABCB6 inh MLPCN 92, DAGLB inhibitor 0, TMEM16A inh 25*, TMEM16A reconf 18%*, TMEM16A Ca cntr inactive, YFP-HEK293 quench -1.1 and ClC-1 inh -16.
Screening O=C(Nc1ccccc1)N1CCN(Cc2ccc3c(c2)OCO3)CC1 returned TMEM16A act inactive, hiPSC survival -1, ABCB6 inh MLPCN 95, DAGLB inhibitor -1, TMEM16A inh 100*, TMEM16A reconf inactive, TMEM16A Ca cntr inactive, YFP-HEK293 quench -1.2 and ClC-1 inh 2.
